Here are results for 16 compounds from PubChem BioAssay (NCATS).

Test [1] concerns the target Cytochrome P450 3A7 (Homo sapiens) (UniProt P24462). In words: Cytochrome P450 family 3 subfamily A member 7 (CYP3A7) small molecule antagonists: luciferase biochemical qHTS assay (AID 1963596). Further: nearly all actives have a fitted effect of over 40% in size. The method, boiled down: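 Recombinant CYP3A7 P450-Glo luminescent assay: enzyme-proluciferin substrate mix preincubated with compound 10 min at room temperature, reaction started with NADPH regeneration system for 1 h. Luciferin detected by luminescence; ketoconazole as positive control.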

The nature of test [2]: Viability qHTS for spleen associated tyrosine kinase inhibitor (SYKi) drug resistant MV4-11 cells (AID 1963824). Further: nearly all actives have a fitted effect of over 35% in size. Further: potency means the concentration at half of the fitted maximal effect. The essentials:
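SYK-inhibitor-resistant MV4-11 AML cells were seeded at 500 per well onto compound and cultured 72 hours (37 °C, 5% CO2). CellTiter-Glo was then added, and after 10 min at room temperature, luminescence gave viability.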
On the technique in general: Quantitative high-throughput screening tests each substance at several concentrations.

Test [3] is described as follows: Cellular viability qHTS for adrenocortical cancer (ACC) cell line SW-13 (AID 1963989).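 Further: cells grown in serum-free medium with ITS supplement; nearly all actives have a fitted effect of over 65% in size.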 The following applies: SW-13 ACC cells viability, CellTiter-Glo, 48 h; activity (max response): stronger effect = lower value. The essentials: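 48 h treatment, SW-13 in ITS/DMEM serum-free; doses up to 46 uM; readout CellTiter-Glo luminescence; curve fit four-parameter logistic.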
Test [4] is described as follows: Cellular viability qHTS for adrenocortical cancer (ACC) cell line NCI-H295R (AID 1963990). Further: nearly all actives have a fitted effect of over 60% in size. The method, boiled down: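 Compound titrations (up to 46 uM final) are applied to NCI-H295R cultures for 48 h at 37C. Viable cell number is estimated by CellTiter-Glo signal, normalised to DMSO and doxorubicin controls.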
Test [5] is described as follows: Viability qHTS for spleen associated tyrosine kinase inhibitor (SYKi) naive MV4-11 cells (AID 1963823). Further: nearly all actives have a fitted effect of over 40% in size. Further: potency means the concentration at half of the fitted maximal effect. The essentials:
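Viability of MV4-11 AML cells lacking prior SYK inhibitor exposure is scored by CellTiter-Glo luminescence following 72 hr compound incubation at 37 C, 5% CO2, seeded at 500 cells per well.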

Several values for one entry are separate records, joined by “and”; a condition that tells them apart may be missing. Equal entries are not always repeated. Results filed as inconclusive are left out. Entries that show only a call come without a potency. A number with no mark means an inactive call. Activity calls are given as the source filed them. The call rests on the fitted dose curve; in most records, active means well fitted curve in the direction sought with a large enough effect; inconclusive means small, poorly fitted or top-dose-only effect, or another doubt; inactive means no such curve, though single readings can be large; an effect the other way counts as inactive or inconclusive.

Sequence of Cytochrome P450 3A7 (Homo sapiens) (P24462 whole entry, looked up): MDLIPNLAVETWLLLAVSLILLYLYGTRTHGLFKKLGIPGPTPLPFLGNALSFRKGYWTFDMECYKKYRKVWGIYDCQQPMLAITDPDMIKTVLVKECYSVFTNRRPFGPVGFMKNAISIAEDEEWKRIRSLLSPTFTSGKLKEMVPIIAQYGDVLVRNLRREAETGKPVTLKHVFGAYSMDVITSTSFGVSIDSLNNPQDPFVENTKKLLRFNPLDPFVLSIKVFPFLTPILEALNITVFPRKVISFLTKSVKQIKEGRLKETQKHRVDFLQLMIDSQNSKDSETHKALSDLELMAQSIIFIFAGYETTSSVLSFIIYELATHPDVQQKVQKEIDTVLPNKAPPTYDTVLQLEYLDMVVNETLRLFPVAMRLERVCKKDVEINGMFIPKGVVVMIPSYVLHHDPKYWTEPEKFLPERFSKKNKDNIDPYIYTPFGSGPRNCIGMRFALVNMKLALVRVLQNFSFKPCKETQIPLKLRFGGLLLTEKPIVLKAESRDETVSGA

Regarding `COc1ccc(NC(=O)Cn2ccn(-c3ccc(C)c(C)c3)c(=O)c2=O)cc1Cl`, the Potency result in test [1] is “inactive”.

For `CN(C)C(=O)NC1CCC(CCN2CCN(c3cccc(Cl)c3Cl)CC2)CC1` (stereo unspecified), the Potency result in test [1] is “inactive”. With `Cn1c(=O)c2c(nc(CN3CCN(C(=O)C4CC4)CC3)n2Cc2cccc(F)c2)n(C)c1=O`, the Potency entry in test [1] is “inactive”. The same measure, in the same setting: for `COc1ccc(-n2nc3c(N4CCCC(C(=O)NCc5ccc(C)cc5)C4)nnc(C)c3c2C)cc1` (stereo unspecified) the value was “inactive”; for `C[C@H](O)CN(C)C`, “inactive”.

For the compound `C=CCNc1nc(NCC=C)nc(N2CCN(C(c3ccc(F)cc3)c3ccc(F)cc3)CC2)n1`, the Potency result in test [1] was “inactive”.

With `Cc1c(O)cc2c(c1C)O[C@](C)(CCC[C@H](C)CCC[C@H](C)CCCC(C)C)CC2`, the Potency result in test [1] was “inactive”. On the same count and under the same terms, for `COC(=O)C(CN)c1c[nH]c2ccc(OC)cc12` (stereo unspecified) the value was “inactive”; for `CCc1ccccc1OC[C@@H](O)CN[C@H]1CCCc2ccccc21`, “inactive”. On the same count and under the same terms, for `CCn1nnnc1NCc1ccc(C(C)C)cc1` the value was “inactive”; for `COc1ccc([C@@H]2N[C@H](C(=O)O)Cc3c2[nH]c2ccccc32)cc1CN1CCN(c2ccccc2F)CC1`, “inactive”. Turning to `CCN(CC)CCCC(C)Nc1ccnc2cc(Cl)ccc12` (stereo unspecified), the Potency in test [2] is 10.3 µM (active). In addition, the activity (max response) in test [3] was 0.695% and -16.4%. Further, the Potency entry in test [4] is “inactive”. Regarding `Cn1nc(-c2ccc(C(F)(F)F)cc2)nc2c(=O)n(C)c(=O)nc1-2`, the Potency entry in test [1] was “inactive”. In addition, the Potency is 3.66 µM (active) in test [5] and 4.11 µM (active) in test [2].

`COc1ccc(C(=O)c2ccccc2)c(O)c1`: the Potency entry in test [1], in test [5] and in test [2] was “inactive” each time.

For the compound `NC(=O)c1ccc([N+](=O)[O-])cc1Cl`, the Potency result in test [1], in test [5] and in test [2] was “inactive” each time. Take `CN(C)S(=O)(=O)c1ccc(NC(=S)N2CCC(C(O)(c3ccccc3)c3ccccc3)CC2)cc1`: the Potency entry in test [1] is “inactive”. Further, the Potency in test [5] was 16.4 µM (active); in test [2], 18.4 µM (active).
